Source: PubChem
Shown are actives, neighbours in structure and some others; about 19% of the full set was active somewhere.
Shiga inhibitor – A qHTS for Small Molecule Inhibitors of Shiga Toxin; AID 2315, 2010; Vero cells, Shiga toxin protein synthesis inhibition reporter; inhibition, % at 38.7 µM; actives 9.2% (n = 290,000); in the data active means inhibition mostly above about 28%, no sharp cut-off; inactive means mostly below about 43%; further: 0% is about no effect
Lassa entry inh – qHTS for Inhibitors of binding or entry into cells for Lassa Virus. Lassa virus pseudotype entry inhibition, cell reporter. Potency, µM (doses to about 37.9 µM), without a hit: at the highest dose activity change, negative = inhibition, hits mostly inhibitors. actives 1.2% (n = 300,000); calls by dose curve; tested in HEK293 cells; further: potency means the concentration at half of the fitted maximal effect; on the % scale 0 is the no-effect control and ±100 the full control effect; nearly all actives have a fitted effect of over 50% in size
MARV entry inh – qHTS for inhibitors of binding or entry into cells for Marburg Virus; Marburg virus pseudotyped entry inhibition, cell reporter; Potency, µM (series often up to 37.8 µM), for the others: at the top dose activity change, negative = inhibition, actives largely listed as inhibitors; actives 1.8% (n = 300,000); calls by dose curve; tested in HEK293 cells; further: potency means the concentration at half of the fitted maximal effect; on the % scale 0 is the no-effect control and ±100 the full control effect
CHX counter – Cycloheximide Counterscreen for Small Molecule Inhibitors of Shiga Toxin. cell reporter, cycloheximide protein synthesis inhibition counterscreen. max response, %. actives 12% (n = 300,000). AID 2314, 2010; in the data active means max response mostly above about 13%, no sharp cut-off; inactive means mostly below about 14%; further: read at 38.3 µM for the half of the compounds with a filed dose; 0% is about no effect
Pf growth 96h – Primary qHTS for delayed death inhibitors of the malarial parasite plastid, 96 hour incubation. AID 504834, 2011. Potency, µM (highest dose often 28.7 µM), for inactives: at the top dose activity change, negative = inhibition, hits mostly inhibitors. P. falciparum luciferase reporter growth, 96 h. actives 6.9% (n = 320,000); further: potency means the concentration at half of the fitted maximal effect; on the % scale 0 is the no-effect control and ±100 the full control effect
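Infected RBCs, 2% Hct / 0.05% parasitemia final; luciferase-reporter P. falciparum; cpd 96 h, 37 C, 5% CO2; luciferase detection reagent; luminescence.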
Pf growth 48h – Primary qHTS for delayed death inhibitors of the malarial parasite plastid, 48 hour incubation | P. falciparum luciferase growth in erythrocytes, 48 h | Potency, µM (doses to about 28.7 µM), for the others: at the highest dose activity change, negative = inhibition, hits mostly inhibitors | actives 5.9% (n = 310,000); further: potency means the concentration at half of the fitted maximal effect; on the % scale 0 is the no-effect control and ±100 the full control effect
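Luciferase-expressing parasites in RBCs, 2% Hct / 0.1% parasitemia final; RPMI 1640 + 0.5% Albumax; 37 C, 5% CO2, one generation; luminescence read-out, lower signal = inhibition.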
* hit, by the source's call; i = inactive; ? = inconclusive; nt = not tested or not shown; + = active, no number; [ ] = dose if it differs, or a comment. Unless noted, the call rests on the fitted dose curve; in most records, active means well fitted inhibition curve with a large enough effect; inconclusive means small, poorly fitted or top-dose-only effect, or another doubt; inactive means no such curve, though single readings can be large or run the other way.

SMILES	Shiga inhibitor	Lassa entry inh	MARV entry inh	CHX counter	Pf growth 96h	Pf growth 48h
C=CCOc1cccc(C(=O)N2CCCC(CCC(=O)NCc3ccccc3F)C2)c1 (stereo not drawn)	73	-5%[46.1 µM]	?	29*	21%	-11%
CN1C(=O)C(=Cc2ccc(Sc3ccccc3)o2)C(=O)N(C)C1=O	-6	28%	1%[46.1 µM]	-2	44%	8%
O=C(CNc1cccc2ccccc12)N/N=C/c1ccc(OC(=O)/C=C/c2ccco2)cc1	-12	-16%[46.1 µM]	5%[46.1 µM]	1	-7%	?
COc1ccc(CNC(=O)Nc2ccc(C)c(C)c2)cc1	32	nt	nt	33*	10%	0%
N#Cc1ccccc1CSc1nnc(Cc2ccccc2)o1	53*	0%[46.1 µM]	27%[46.1 µM]	21*	?	5%
O=C(NCc1cccs1)c1ccc(N2CCCC2=O)cc1	53*	13%	-29%[46.1 µM]	36*	46%	nt
COc1cc(C2NC(=O)NC(O)(C(F)(F)F)C2C(=O)c2cccs2)ccc1O (stereo not drawn)	87*	-3%	10%	34*	13µM*	0%
COc1ccc(C)cc1NS(=O)(=O)c1c(C)nc2sc(C)cn2c1=O	nt	1%[46.1 µM]	nt	nt	nt	nt
Cn1nnnc1SCC(=O)Nc1ccc2c(c1)OCO2	114*	nt	nt	26*	?	55%
CC(=O)c1cccc(OCC(=O)Nc2cccc(C(=O)Nc3c(C)n(C)n(-c4ccccc4)c3=O)c2)c1	nt	-13%	4%	nt	13%	22%
COc1ccc(Oc2c(Cl)cnn(-c3ccc(C)cc3)c2=O)cc1	2	?	10µM*	14*	-2%	2%
Cc1ccn2c(Nc3ccccc3)c(-c3ccccn3)nc2c1	21	5.8µM*	?	10	139%	2.1µM*
CC(Sc1ncnc2ccccc12)C(=O)Nc1ccc2c(c1)OCO2 (stereo not drawn)	10	-5%	?	4	41%	?
CCN(C(=S)NCCOC)c1cccc2ccccc12	22	-6%	-7%[46.1 µM]	1	42%[5.75 µM]	?
Cc1cccc(-n2ncc3c(NCCN4CCOCC4)ncnc32)c1	-5	19%	?	2	-18%	0%
CCCN(Cc1ccccc1)C(=S)Nc1cccc(C)c1C	-6	nt	-9%[46.1 µM]	1	?	4%
COC(=O)Cc1ccc(NC(C)=O)cc1	nt	nt	nt	nt	42%	20%
COc1c(C(=O)NNC(=O)c2ccccc2Cl)csc1Br	76*	15%	?	49*	134%	87%
O=C(NC1CCCC1)c1cc(-c2cccs2)on1	182*	?	?	57*	51%	260%
COc1cccc(NC(=O)Cn2c(=O)n(-c3cc(OC)c(OC)c(OC)c3)c(=O)c3ccccc32)c1	-5	2%[46.1 µM]	-3%[46.1 µM]	7	?	10µM*
CC1(C)C(Cl)C(=O)C(C(=O)c2ccccc2)C(=O)C1Cl (stereo not drawn)	-32	22%[46.1 µM]	-1%[46.1 µM]	-3	?	204%
C#CCOCCOCCOCCNc1nc(N2CCN(C(=O)Cn3cc(CCCN=C(N)N)nn3)CC2)nc(N2CCN(C(=O)[C@H](C(C)C)n3cc(CCO)nn3)CC2)n1	-14	4%	22%	-2	?	-8%
CCc1nccn1S(=O)(=O)c1ccc(Br)cc1Br	12	2%	17%	9	0.93µM*	24%
COc1ccccc1N(CC(O)COc1ccccc1)S(=O)(=O)c1ccccc1 (stereo not drawn)	-3	-19%	1%	-3	?	?
COc1ccc(-c2ncc(CN3CCN(CCC(C)C)C(CCO)C3)cn2)cc1 (stereo not drawn)	66*	8%[46.1 µM]	?	33*	?	0%
SMILES	Shiga inhibitor	Lassa entry inh	MARV entry inh	CHX counter	Pf growth 96h	Pf growth 48h
COc1cc(OC)cc(C(=O)NCCCNC(=O)c2ccccn2)c1	-9	0%	18%	2	12µM*	0%
FCCCOc1ccc(-c2nccc(-c3ccccn3)n2)cc1	35*	nt	nt	20*	39%	1%[0.00184 µM]
C/C(=N\NC(=O)c1cc(Br)ccc1O)c1ccccn1	41*	2%[46.1 µM]	9%[46.1 µM]	28*	?	?
O=C(CSc1nnc(-c2ccc(O)cc2)o1)N1CCOCC1	114	?	0%[46.1 µM]	53*	nt	51%
COC(=O)Cn1c(=NC(=O)c2ccc(Cl)s2)sc2cc(C)ccc21	39	8%	22%	18*	3%	86%
O=C(c1cc(-c2cccc(O)c2)on1)N1CCCC1	62*	?	?	37*	5%	235%
C=CCNc1c2c(nc3nnnn13)CCCC2	-20	3%	1%[46.1 µM]	7	104%	11%
CC1CCN(C(=O)CSc2nnc(CNc3ccc(F)cc3)n2Cc2ccco2)CC1	24	-20%	-19%	-3	?	?
COC(=O)Cn1c(=NC(=O)c2ccc([N+](=O)[O-])s2)sc2cc(Br)ccc21	39	0%	0%	15*	0.83µM*	?
COc1ccc(CNC(=O)CN2C(=O)CSc3ccc(S(=O)(=O)N4CCCCC4)cc32)cc1	-4	-17%[46.1 µM]	13%[46.1 µM]	10	11%	?
NC(=S)N/N=C/c1ccc(-c2cc(Cl)cc(Cl)c2)o1	-9	-29%	-29%	11	nt	?
CCCC[C@]12Cc3ccccc3[C@H](O1)C1=C(O2)C(=O)c2ccccc2C1=O	i	nt	nt	-1	0.85µM*	?
CC(=O)Nc1c(C(=O)O)[nH]c2ccccc12	-1	13%	4%	1	10µM*	6%
CCc1ccc(OCC(=O)Nc2ccc3oc(-c4ccc(OC)cc4)nc3c2)cc1	nt	7%[46.1 µM]	?	nt	nt	nt
Cc1cnc(C(=O)OCc2ccc(COC(=O)c3cnc(C)cn3)cc2)cn1	-6	15%[46.1 µM]	?	7	43%	?
Cc1ccc(N2C(=O)CSC23C(=O)N(CC(=O)Nc2ccc(C)cc2C)c2ccccc23)cc1 (stereo not drawn)	nt	-3%[46.1 µM]	nt	nt	nt	nt
Cc1cccc(/C=C/c2onc(C)c2S(=O)(=O)N2CCC(C(=O)N3CCCCC3)CC2)c1	-5	?	nt	-2	?	9.3µM*
CCN(CC)CCN1C(=O)C(=O)/C(=C(/O)c2ccc(OC(C)C)cc2)C1c1ccncc1 (stereo not drawn)	-11	1%	?	-1	15µM*	nt
Oc1cccc(C=NCc2ccccc2)c1	-17	1%	15%	-3	nt	-6%
COC(=O)C1(C(=O)OC)NOC2C(=O)N(c3ccc(Cl)cc3Cl)C(=O)C21 (stereo not drawn)	16	10%	3%	6	71%	12%
c1ccc(-c2noc(CCC3CCCC3)n2)cc1	4	29%[46.1 µM]	7%[46.1 µM]	20*	?	38%
CC[n+]1ccccc1/C=C1\Sc2ccc(C)cc2N1C	44	nt	nt	-2	26%	1µM*
CN(Cc1ccccc1)C(=O)Cn1cccc1C(=O)c1ccccc1	5	-2%	11%	2	-15%	nt
COc1cc(NC(=O)Nc2ccccc2OC)c(OC)cc1NC(=O)CN1CCCCC1	-9	-10%	?	-5	-23%	6.6µM*
COC(=O)c1ccc(CN2CCN(CCC(C)C)C(CCO)C2)cc1 (stereo not drawn)	6	nt	nt	-3	?	24%
